PubChem BioAssay AID1159580 (chemical genetic matrix, 2015)
Screen size: about 5,500 compounds; about 2,000 (36%) were called active. Another 18% or so got no clear call; they are omitted. Rule as the data show it: active = normalized growth mostly below about 0.91 (no sharp cut-off); inconclusive = no clear call, values can overlap the other calls; inactive = mostly above about 0.92. The list shows a part of the results.

Assay: chemical genetic growth profiling, strain panel (AID 1159580);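 also: tested at 20 µM; growth read once vehicle control cultures reached saturation at 30 °C; 1 = growth at the plate median or of vehicle wells; lower values mean less growth of the strain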
Settings: growth OD

Measured: normalized growth

Nc1ncnc2c1ncn2[C@@H]1O[C@H](CO)[C@@H](O)[C@H]1O
inactive: S. cerevisiae deletion strains, locus YJR066W, strain TOR1, stronger effect = lower value 0.966 | S. cerevisiae deletion strains, locus YJR075W, strain HOC1, stronger effect = lower value 0.99 | S. cerevisiae deletion strains, locus YKL009W, strain mrt4, stronger effect = lower value 0.961 | S. cerevisiae deletion strains, locus YKL068W, stronger effect = lower value 0.983 | S. cerevisiae deletion strains, locus YKL085W, strain MDH1 (second series), stronger effect = lower value 0.965 | S. cerevisiae deletion strains, locus YKL085W, strain MDH1, stronger effect = lower value 0.965 | S. cerevisiae deletion strains, locus YKL160W, strain elf1, stronger effect = lower value 0.955 | S. cerevisiae deletion strains, locus YKR001C, strain vps1, stronger effect = lower value 0.997 | S. cerevisiae deletion strains, locus YKR026C, strain gcn3, stronger effect = lower value 0.987 | S. cerevisiae deletion strains, locus YKR091W, strain srl3, stronger effect = lower value 0.994 | S. cerevisiae deletion strains, locus YLL001W, strain dnm1, stronger effect = lower value 0.922 | S. cerevisiae deletion strains, locus YLL026W, stronger effect = lower value 0.99 | S. cerevisiae deletion strains, locus YLL041C, strain sdh2, stronger effect = lower value 0.99 | S. cerevisiae deletion strains, locus YLR027C, strain aat2, stronger effect = lower value 0.994 | S. cerevisiae deletion strains, locus YLR039C, strain RIC1, stronger effect = lower value 0.95 | S. cerevisiae deletion strains, locus YLR058C, strain SHM2, stronger effect = lower value 0.971 | S. cerevisiae deletion strains, locus YLR102C, strain apc9, stronger effect = lower value 0.978 | S. cerevisiae deletion strains, locus YLR113W, strain HOG1, stronger effect = lower value 1.01 | S. cerevisiae deletion strains, locus YLR221C, strain rsa3, stronger effect = lower value 0.95 | S. cerevisiae deletion strains, locus YLR258W, strain gsy2, stronger effect = lower value 0.975 | S. cerevisiae deletion strains, locus YLR262C, strain YPT6 (second series), stronger effect = lower value 0.974 | S. cerevisiae deletion strains, locus YLR262C, strain YPT6, stronger effect = lower value 0.913 | S. cerevisiae deletion strains, locus YLR268W, strain sec22, stronger effect = lower value 1 | S. cerevisiae deletion strains, locus YLR320W, strain mms22, stronger effect = lower value 0.939 | S. cerevisiae deletion strains, locus YLR330W, strain CHS5, stronger effect = lower value 0.993 | S. cerevisiae deletion strains, locus YLR342W, strain FKS1 (second series), stronger effect = lower value 1.03 | S. cerevisiae deletion strains, locus YLR342W, strain FKS1, stronger effect = lower value 0.993 | S. cerevisiae deletion strains, locus YLR357W, strain rsc2, stronger effect = lower value 0.983 | S. cerevisiae deletion strains, locus YLR370C, strain arc18, stronger effect = lower value 0.967 | S. cerevisiae deletion strains, locus YLR371W, strain rom2, stronger effect = lower value 0.978 | S. cerevisiae deletion strains, locus YLR384C, strain iki3, stronger effect = lower value 0.982 | S. cerevisiae deletion strains, locus YLR418C, strain cdc73, stronger effect = lower value 0.945 | S. cerevisiae deletion strains, locus YML016C, strain PPZ1, stronger effect = lower value 0.987 | S. cerevisiae deletion strains, locus YML032C, strain rad52, stronger effect = lower value 0.949 | S. cerevisiae deletion strains, locus YML120C, strain ndi1, stronger effect = lower value 0.952 | S. cerevisiae deletion strains, locus YML124C, strain tub3, stronger effect = lower value 0.988 | S. cerevisiae deletion strains, locus YMR058W, strain fet3, stronger effect = lower value 0.995 | S. cerevisiae deletion strains, locus YMR078C, strain ctf18, stronger effect = lower value 0.972 | S. cerevisiae deletion strains, locus YMR125W, strain sto1, stronger effect = lower value 0.982 | S. cerevisiae deletion strains, locus YMR129W, stronger effect = lower value 0.995 | S. cerevisiae deletion strains, locus YMR205C, strain PFK2, stronger effect = lower value 0.944 | S. cerevisiae deletion strains, locus YMR223W, strain ubp8, stronger effect = lower value 0.956 | S. cerevisiae deletion strains, locus YMR231W, strain pep5, stronger effect = lower value 0.992 | S. cerevisiae deletion strains, locus YMR263W, strain SAP30, stronger effect = lower value 0.982 | S. cerevisiae deletion strains, locus YMR307W, strain GAS1, stronger effect = lower value 0.98 | S. cerevisiae deletion strains, locus YNL067W, strain RPL9B, stronger effect = lower value 0.967 | S. cerevisiae deletion strains, locus YNL071W, strain lat1, stronger effect = lower value 1 | S. cerevisiae deletion strains, locus YNL153C, strain GIM3, stronger effect = lower value 0.98 | S. cerevisiae deletion strains, locus YNL183C, strain NPR1, stronger effect = lower value 0.975 | S. cerevisiae deletion strains, locus YNL209W, strain ssb2, stronger effect = lower value 0.988 | S. cerevisiae deletion strains, locus YNL233W, strain BNI4, stronger effect = lower value 0.991 | S. cerevisiae deletion strains, locus YNL248C, strain rpa49, stronger effect = lower value 1.01 | S. cerevisiae deletion strains, locus YNL250W, strain rad50, stronger effect = lower value 0.978 | S. cerevisiae deletion strains, locus YNL271C, strain bni1, stronger effect = lower value 0.979 | S. cerevisiae deletion strains, locus YNL298W, strain CLA4, stronger effect = lower value 0.963 | S. cerevisiae deletion strains, locus YNL307C, strain MCK1, stronger effect = lower value 0.978 | S. cerevisiae deletion strains, locus YNL322C, strain KRE1 (second series), stronger effect = lower value 0.978 | S. cerevisiae deletion strains, locus YNR049C, strain mso1, stronger effect = lower value 0.982 | S. cerevisiae deletion strains, locus YNR052C, strain pop2, stronger effect = lower value 0.977 | S. cerevisiae deletion strains, locus YOL006C, strain TOP1, stronger effect = lower value 1.02 | S. cerevisiae deletion strains, locus YOL012C, strain htz1 0.737 | S. cerevisiae deletion strains, locus YOL147C, strain pex11, stronger effect = lower value 0.987 | S. cerevisiae deletion strains, locus YOR001W, strain rrp6, stronger effect = lower value 1.02 | S. cerevisiae deletion strains, locus YOR061W, strain CKA2, stronger effect = lower value 0.96 | S. cerevisiae deletion strains, locus YOR069W, strain VPS5, stronger effect = lower value 0.99 | S. cerevisiae deletion strains, locus YOR070C, strain gyp1, stronger effect = lower value 0.987 | S. cerevisiae deletion strains, locus YOR080W, strain dia2, stronger effect = lower value 0.995 | S. cerevisiae deletion strains, locus YOR083W, strain WHI5, stronger effect = lower value 0.96 | S. cerevisiae deletion strains, locus YOR106W, strain vam3, stronger effect = lower value 0.971 | S. cerevisiae deletion strains, locus YOR136W, strain idh2, stronger effect = lower value 0.982 | S. cerevisiae deletion strains, locus YOR144C, strain elg1, stronger effect = lower value 0.978 | S. cerevisiae deletion strains, locus YOR184W, strain ser1, stronger effect = lower value 0.967 | S. cerevisiae deletion strains, locus YOR231W, strain MKK1, stronger effect = lower value 1.03 | S. cerevisiae deletion strains, locus YOR265W, strain rbl2, stronger effect = lower value 0.983 | S. cerevisiae deletion strains, locus YOR270C, strain vph1, stronger effect = lower value 0.966 | S. cerevisiae deletion strains, locus YOR290C, strain snf2, stronger effect = lower value 0.955 | S. cerevisiae deletion strains, locus YOR316C, strain cot1, stronger effect = lower value 0.978 | S. cerevisiae deletion strains, locus YPL051W, strain arl3, stronger effect = lower value 0.988 | S. cerevisiae deletion strains, locus YPL078C, strain atp4, stronger effect = lower value 0.969 | S. cerevisiae deletion strains, locus YPL106C, strain sse1, stronger effect = lower value 0.955 | S. cerevisiae deletion strains, locus YPL240C, strain hsp82, stronger effect = lower value 0.998 | S. cerevisiae deletion strains, locus YPL241C, strain CIN2, stronger effect = lower value 0.99 | S. cerevisiae deletion strains, locus YPL256C, strain CLN2, stronger effect = lower value 0.982 | S. cerevisiae deletion strains, locus YPR119W, strain clb2, stronger effect = lower value 0.984 | S. cerevisiae deletion strains, locus YPR141C, strain kar3, stronger effect = lower value 0.972 | S. cerevisiae deletion strains, locus YPR163C, strain tif3, stronger effect = lower value 0.969 | S. cerevisiae deletion strains, locus YPR167C, strain met16, stronger effect = lower value 0.963 | S. cerevisiae deletion strains, strain wtn01, stronger effect = lower value 1.02 | S. cerevisiae strains, strain wild type, stronger effect = lower value 0.989
